Consider 62 compounds from PubChem BioAssay AID1259343 (VanderVen Lab, College of Veterinary Medicine, Cornell …, 2017).

About 2,900 (47%) of roughly 6,200 compounds were called active. The set was probably picked from earlier hits. Some of the results follow. Unmarked numbers belong to inactive results. Rule as the data show it: active = inhibition above about 50%; inactive = the rest.

A short description of this test: Mycobacterium tuberculosis growth inhibition, primary screen (AID 1259343). Conditions: inhibition: at 10 µM, active compounds read high; outcome: 10 uM.
On to `COc1ccc(C2C(C(=O)c3ccccc3)C(O)(C(F)(F)F)N(C)C(=O)N2C)cc1` (configuration not stated), for which the inhibition is -22.5%.

Take `N#Cc1ccc(OS(=O)(=O)c2cccs2)cc1`: the inhibition is 51.7% (active).

For `CCOC(=O)c1sc(N)c(C(=O)OC)c1C`, the inhibition is -1.92%.

For the compound `Cc1ccc(-c2cc(C(=O)O)n[nH]2)s1`, the inhibition was 99.8% (active).

`O=S(=O)(Nc1ccc(N2CCCC2)c(F)c1)c1cc(F)cc(F)c1`: the inhibition was 56.4% (active).

Turning to `CN(CC1COc2ccccc2O1)C(=O)CCl` (configuration not stated), the inhibition is -21.8%.

Turning to `N#Cc1c(SCc2ccccc2Cl)sc2c(=O)[nH]c(=O)[nH]c12`, the inhibition is 67.2% (active).

Turning to `CC(=O)c1ccc(C(=O)N2CCC(C(=O)Nc3cccc(-c4ccco4)c3)CC2)s1`, the inhibition was 92.1% (active).

Consider `S=C(Nc1ccccc1)Nc1nncs1`, for which the inhibition is 15.5%.

For the compound `Clc1ccc(N=C2SCCN2C2CCCCC2)cc1`, the inhibition is 90.5% (active).

Turning to `O=C(Nc1cccc(Cl)c1Cl)C1COc2ccccc2O1` (configuration not stated), the inhibition was -20.1%.

For `Cc1cc(NC(=O)c2cc3ccccc3o2)n(-c2nc(C)c(C)c(=O)[nH]2)n1`, the inhibition is -29.9%.

Consider `COc1ccccc1OCCCOc1ccc(F)cc1`, for which the inhibition was 35.7%.

As for `FC(F)(F)c1cccc(CSc2ncnc3ccccc23)c1`, the inhibition was 38.1%.

Take `O=C(OC1CCc2[nH]c3ncccc3c2C1)c1ccccc1` (configuration not stated): the inhibition is -5.27%.

In the case of `O=C(Nc1sc2c(c1C(=O)O)CCCC2)c1cccnc1`, the inhibition was 70.5% (active).

Turning to `CSc1ccccc1NC(CNS(=O)(=O)c1ccccc1)c1ccccc1` (configuration not stated), the inhibition was -10.3%.

As for `CCCCCc1nnc(NC(=O)Cc2ccccc2)s1`, the inhibition is 89.6% (active).

Regarding `CNc1cc(C(=O)NS(=O)(=O)c2ccccc2)cc(Cl)n1`, the inhibition was 55.1% (active).

Turning to `O=C(CCc1ccccc1)C1CCCN(Cc2nc(-c3ccc(Cl)cc3)no2)C1` (configuration not stated), the inhibition was 73.2% (active).

With `Cc1nc(Cl)sc1S(=O)(=O)NCC(C)c1ccccc1` (configuration not stated), the inhibition was 24.9%.

For the compound `NC(Cc1ccc(F)cc1)c1csc(Nc2nccc(C(F)(F)F)n2)n1` (configuration not stated), the inhibition was 66.7% (active).

For `c1ccc(CCc2cn(CC3COc4ccccc4O3)nn2)cc1` (configuration not stated), the inhibition is 55.8% (active).

As for `CNC(=S)NN=C(C)c1ccc(Cl)s1`, the inhibition was 47.3%.

Regarding `S=c1[nH]nc(SCc2cccs2)s1`, the inhibition is 99.3% (active).

As for `CN(C)c1cccc(Nc2nccc3c2cc(-c2ccsc2)n3C)c1`, the inhibition was 63.8% (active).

For the compound `COc1cccc(OCCCOc2ccc(/C=C3\C(=N)N4N=CSC4=NC3=O)cc2)c1`, the inhibition is 88.5% (active).

On to `O=C(c1cc(COc2cccc(C(F)(F)F)c2)on1)N1CCCC(CCCO)C1` (configuration not stated), for which the inhibition was 47.5%.

`O=c1c(Br)cccc(Br)c1O`: the inhibition was 99.7% (active).

Consider `Cc1ccc(S(=O)(=O)Nc2ccc(Cl)c(C#N)c2)cc1`, for which the inhibition is -29.9%.

In the case of `CC1CN(c2ccc(C(=O)NC(c3ccccc3)c3ccc(Cl)cc3)cn2)CCN1` (configuration not stated), the inhibition is 33.2%.

On to `CCCCCCSc1s[nH]c(=O)c1C#N`, for which the inhibition entry is “inactive”.

Take `O=C(c1ccc(Oc2ccc(Cl)cc2)c(F)c1)N1CCC(O)CC1`: the inhibition is 5.66%.

Take `CC(=O)Oc1ccc(N2C(=O)c3cccc4c([N+](=O)[O-])ccc(c34)C2=O)cc1`: the inhibition was 36.4%.

On to `Cc1cc(C2=NNC(=NCc3ccc4c(c3)OCO4)SC2)c(C)n1Cc1ccco1`, for which the inhibition was -5.02%.

Take `CCCCN(C)c1ccc(C(=O)N2CCc3sccc3C2)cc1`: the inhibition is 9.79%.

Consider `COc1ccc2c(Cl)c(C(=O)n3cnc4ccccc43)sc2c1`, for which the inhibition was 94.7% (active).

Consider `CC(NC(=O)C1=NNC(=O)CC1)C12CC3CC(CC(C3)C1)C2` (configuration not stated), for which the inhibition was 68% (active).

As for `COc1cc(NC(=O)C2(c3ccccc3)CC2)c(OC)cc1Cl`, the inhibition was 16.5%.

Turning to `O=C(O)c1sc2cc(Cl)ccc2c1Cl`, the inhibition was 87.1% (active).

In the case of `O=C(Nc1ccc(-n2cccc2)cc1)C1=COC2=NC(=O)N(Cc3ccccc3)CCN12`, the inhibition was 84.6% (active).

On to `N#CC(=Cc1cccc2ccccc12)c1ccccn1`, for which the inhibition was 22.6%.

As to `CN(C)c1cc(-c2noc(Cc3ccccc3Cl)n2)ccn1`, the inhibition was 67% (active).

Regarding `Cc1nc2cc(NC(=O)C(C)Oc3ccc(Cl)cc3)ccc2o1` (configuration not stated), the inhibition was -4.42%.

On to `Cc1cc(C)c(CNC(=O)c2ccc3ccccc3n2)c(=O)[nH]1`, for which the inhibition is 70.6% (active).

On to `Fc1c(F)c(F)c(N2CCNCC2)c(F)c1F`, for which the inhibition was -14.9%.

As to `CC1NC(=S)N(c2cccc(Oc3ccncc3)c2)C1=O` (configuration not stated), the inhibition was 11.8%.

For the compound `CC(NC(=O)c1ccc(Br)o1)c1ccc(Cl)s1` (configuration not stated), the inhibition is -46.6%.

Consider `CCOC(=O)Cc1csc(NC(=S)NC(=O)c2cccs2)n1`, for which the inhibition is 88% (active).

Take `O=[N+]([O-])c1cnc(Nc2ccc(Cl)cc2)c([N+](=O)[O-])c1`: the inhibition is 58.3% (active).

As to `CC1=Nn2cc(-c3ccccc3)nc2SC1c1ccccc1` (configuration not stated), the inhibition was 20.8%.

On to `CCCCc1ccc(-n2c(C)c(C)n3c4c(=O)n(CCCO)c(=O)n(C)c4nc23)cc1`, for which the inhibition is 46.3%.

Consider `O=C(NCCc1ccc(F)cc1)c1ccc(-c2ccc3c(c2)OCO3)s1`, for which the inhibition is 66.8% (active).

Turning to `Nc1cc(S(=O)(=O)N2CCCCC2)ccc1Oc1ccc(Cl)cc1`, the inhibition is 16.6%.

Take `CC(C)c1cc(=O)[nH]c(-n2nc(-c3cccs3)cc2NC(=O)Cc2ccc(F)cc2)n1`: the inhibition was 6.65%.

With `CC1CCc2nc(NC(=O)CSC(=S)N3CCCCC3C)sc2C1` (configuration not stated), the inhibition was 32.5%.

As for `O=[N+]([O-])c1ccc(NN=CC2CCCCC2)cc1`, the inhibition was 97.8% (active).

`CN(Cc1cccc(Cn2cccn2)c1)Cc1cc(-c2ccccc2)no1`: the inhibition is 61.2% (active).

Take `O=C(Cc1cc(-c2cc3ccccc3o2)on1)NCCCc1ccccc1`: the inhibition was 93.4% (active).

In the case of `S=c1[nH]c(-c2ccccc2)c(-c2ccccc2)[nH]1`, the inhibition was 18.6%.

Take `Cc1cc(C)nc(Nc2nc(C(N)Cc3ccc(C(F)(F)F)cc3)cs2)n1` (configuration not stated): the inhibition is 79.2% (active).

As to `Cc1cc(C)c(C#N)c(N2CCN(Cc3ccc(Cl)cc3)CC2)n1`, the inhibition is 47.2%.
